# Screening data as filed in PubChem.
# LmPK inh = LmPK (Leishmania mexicana) enzyme inhibition; Q27686; purified LmPK, Kinase-Glo ATP luminescence, 1 h; AID 1721; hit rate 0.37% among 290,000; Potency, µM (series often up to 57.5 µM), for inactives: at the highest dose activity change, negative = inhibition, most hits filed as inhibitors; note: potency is the fitted concentration of half-maximal effect; % is set by controls: 0 for no effect and ±100 for the full control effect
#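 Screened at intermediate enzyme activity to detect both inhibitors and activators: LmPK at 0.1 nM, with a 0.5 nM enzyme column as activation reference. PEP 0.5 mM, ADP 0.1 mM; ATP detected by luminescence after 1 h.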
# CHX counter = affects cycloheximide protein synthesis inhibition readout, counter-screen; cell reporter, cycloheximide protein synthesis inhibition counterscreen; max response, %; hit rate 12% among 300,000; in the data active = max response mostly above about 13%, no sharp cut-off; inactive = mostly below about 14%; note: read at 38.3 µM for the half of the compounds with a filed dose; 0% is about no effect
# Shiga toxin inh = blocks Shiga toxin action in Vero cells | inhibition, % at 38.7 µM | Vero cells, Shiga toxin protein synthesis inhibition reporter | hit rate 9.2% among 290,000; in the data active = inhibition mostly above about 28%, no sharp cut-off; inactive = mostly below about 43%; note: 0% is about no effect
# Tb PYK inh = blocks Trypanosoma brucei pyruvate kinase; TbPYK enzyme, Kinase-Glo Plus ATP luminescence, 45 min; Potency, µM (highest dose often 76.8 µM), for inactives: top-dose activity, negative = inhibition, usual class: inhibitors; hit rate 0.12% among 410,000; note: potency is the fitted concentration of half-maximal effect; % is set by controls: 0 for no effect and ±100 for the full control effect; nearly all actives have a fitted effect of over 50% in size
#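 Activity of T. brucei pyruvate kinase was followed by Kinase-Glo Plus luminescence after the enzyme reacted 45 min at room temperature with 130 uM ADP (final) and substrate. Test compounds were added before ADP at multiple concentrations.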
# FBPA Giardia inh = Giardia lamblia aldolase inhibition. purified Giardia FBPA. Potency, µM (top dose mostly 59.6 µM), inactives show at the top dose activity, negative = inhibition, actives largely listed as inhibitors. hit rate 0.71% among 290,000. AID 2451; note: potency is the fitted concentration of half-maximal effect; % is set by controls: 0 for no effect and ±100 for the full control effect; nearly all actives have a fitted effect of over 55% in size
# Target sequence (A8B2U2 whole entry, looked up): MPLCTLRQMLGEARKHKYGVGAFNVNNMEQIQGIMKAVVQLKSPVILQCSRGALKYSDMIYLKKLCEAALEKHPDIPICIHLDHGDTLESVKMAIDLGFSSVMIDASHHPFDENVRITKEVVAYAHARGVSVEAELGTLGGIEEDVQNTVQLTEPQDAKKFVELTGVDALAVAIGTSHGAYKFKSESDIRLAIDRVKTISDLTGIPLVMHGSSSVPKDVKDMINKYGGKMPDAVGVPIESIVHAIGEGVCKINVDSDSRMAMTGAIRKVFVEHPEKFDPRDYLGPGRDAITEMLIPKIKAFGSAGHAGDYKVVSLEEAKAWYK
#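 40 nM FBPA preincubated 10 min at RT with compound (up to 57.5 uM final), then substrate plus GAPDH/TPI/NAD/arsenate coupling and diaphorase/resazurin added. Fluorescence read after 20 min at RT, 525/598 nm.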
# RE007 growth inh = less growth of the S. pombe RE007 Vpr strain; S. pombe RE007 Vpr strain, BacTiter-Glo ATP luminescence, 24 h; hit rate 0.21% among 360,000; Potency, µM (titrated, usually from 92.2 µM), for the others: top-dose activity change, negative = less growth, actives largely listed as inhibitors; active = well fitted falling curve with a large enough effect; inconclusive = small, poorly fitted or top-dose-only effect; inactive = no such curve, though single readings can be large or run the other way; note: potency is the fitted concentration of half-maximal effect; % is set by controls: 0 for no effect and ±100 for the full control effect; nearly all actives have a fitted effect of over 50% in size
#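 Fission yeast strain RE007, carrying one chromosomally integrated HIV-1 vpr copy, was seeded at OD 0.01 in PMG+AL medium with 23 nL pinned compound. After 24 h at 30 °C and 99% humidity, viability was read by BacTiter-Glo luminescence.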
# LmPK inh confirm = Blocks LmPK activity, confirmation assay | shares compounds with LmPK inh | purified LmPK, Kinase-Glo ATP luminescence, 1 h | Potency, µM (series often up to 57.5 µM), for inactives: top-dose activity change, negative = inhibition, usual class: inhibitors | hit rate 40% among 150;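 active = compounds giving a full or partial concentration-response curve, as inhibitors or activators; inconclusive = weak, top-dose-only or unclear curve responses; inactive = no response at any tested dose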
# * marks the source's active call; other numbers are inactive results; ? = inconclusive; · = no result shown. The entries come from a sample that favours hits as a whole. Unless noted, calls come from the whole dose curve; as a rule, active = well fitted curve in the direction sought with a large enough effect; inconclusive = small, poorly fitted or top-dose-only effect, or another doubt; inactive = no such curve, though single readings can be large; an effect the other way counts as inactive or inconclusive.
SMILES,LmPK inh,CHX counter,Shiga toxin inh,Tb PYK inh,FBPA Giardia inh,RE007 growth inh,LmPK inh confirm
COC(=O)c1sc(S(=O)(=O)NC(C)C(=O)O)c(C(=O)OC)c1C (stereo unspecified),0%,-3,-23,1%,2%,0%,·
Cc1cccc(C(=O)NC(C(=O)Nc2ccc(S(=O)(=O)Nc3nccs3)cc2)C(C)C)c1 (stereo unspecified),·,·,·,5%,·,5%,·
COc1cccc(/C=N/Nc2ncnc3scc(-c4ccccc4)c23)c1O,2%,0,-2,-19%,?,?,·
Cc1ccc(C)c(NC(=O)CC2NCCNC2=O)c1 (stereo unspecified),·,·,·,0%,·,·,·
COc1ccc(C(=O)N=c2nc3ccccn3s2)cc1,?,38*,74,-10%,-4%,?,16µM*
COc1ccc(OC)c(C(=O)NC2CCSc3ccccc32)c1 (stereo unspecified),-6%,-2,-5,-1%,26%,6%,·
COC(=O)CSc1ccc2nnc(-c3ccc(F)cc3)n2n1,2%,-1,-9,-21%,3%,11%,0%
COc1cc(/C=N/N2C(C)CCCC2C)cc(OC)c1O (stereo unspecified),2µM*,-1,-2,-5%,-4%,4%,?
CCC(=O)c1ccc(OCC(O)Cn2nc(C)cc2C)cc1 (stereo unspecified),-1%,10,22,-6%,·,-14%,·
COc1ccc(-c2nc(-c3ccccn3)no2)cc1,1.6µM*,-9,-19,?,-2%,?,6.5µM*
Oc1ccc(O)c2c1C1c3ccccc3C2c2ccccc21,2.2µM*,-1,-11,·,2%,·,-8%
COc1ccc(C2Nc3ccccc3C(=O)N2NS(=O)(=O)c2ccc(C)cc2)cc1 (stereo unspecified),8%,3,1,-2%,-7%,0%,·
CCN(CC)c1cc2c(cc1F)c(=O)c(S(=O)(=O)c1ccccc1)cn2Cc1ccccc1,·,·,·,-3%,·,·,·
O=[N+]([O-])c1cc2oc3c(c2c(C=NCc2ccccc2)c1O)CCCC3,1µM*,-4,-3,?,?,?,0.82µM*
CSc1ccc(CN2CCC2(C)C(=O)NCc2ccc3c(c2)OCO3)cc1 (stereo unspecified),·,·,·,2%,·,-23%,·
COc1ccc(OCCCCn2c(-c3ccc(Cl)cc3)nc3ccccc3c2=O)cc1,·,·,·,-10%,·,·,·
COCCCN(C(=S)Nc1ccc(C)cc1Cl)C(C)c1ccncc1 (stereo unspecified),3%,10,9,10%,-1%,18%,·
O=c1c2ccccc2sn1-c1cc(S(=O)(=O)N2CCOCC2)ccc1N1CCCC1,8.9µM*,6,21,?,?,6%,?
O=C(N/N=C1\CC2CC=CC12)c1ccc(Br)cc1 (stereo unspecified),0%,28,48,4%,-7%,-5%,·
COc1ccc(N(CC(=O)Nc2cccc(Cl)c2)S(=O)(=O)c2c(C)[nH]c(=O)[nH]c2=O)cc1,·,·,·,6%,·,·,·
Cc1cc(CN(C)Cc2cn(C)nc2-c2ccc(Oc3ccccc3)cc2)on1,-5%,1,22,2%,-8%,-5%,4%
Cc1nc(Nc2ccc(Cl)cc2)cc(-c2ccccc2)n1,·,·,·,2%,·,·,·
c1c2c(cc3sc(N4CCCCC4)nc13)OCO2,7.1µM*,21,25,?,-10%,45µM*,18µM*
CSc1ccc(CNC(=O)Cn2c(-c3cccs3)cc3cc(F)ccc32)cc1,·,·,·,-10%,·,·,·
Cn1cc(Cl)c(C(=O)Nc2nc3ccccc3s2)n1,7.9µM*,42*,71*,-10%,-8%,-29%,?
SMILES,LmPK inh,CHX counter,Shiga toxin inh,Tb PYK inh,FBPA Giardia inh,RE007 growth inh,LmPK inh confirm
N/C(=N\C(=S)Nc1ccc2c(c1)OCO2)c1ccccc1,·,·,·,2%,·,-29%,·
c1ccc(CSc2nnc(C3CCNCC3)o2)cc1,·,·,·,3%,·,·,·
O=S(=O)(Nc1ccc(O)c(NS(=O)(=O)c2ccccc2)c1)c1ccccc1,0.45µM*,-1,-27,-28%,·,-1%,4%
O=C(/C=C/Nc1ccc(Oc2ccccc2)cc1)c1ccco1,7.9µM*,56*,70*,?,-13%,-28%,21µM*
COc1cc(Cl)c(C)cc1NC(=O)COC(=O)c1cc[n+]([O-])cc1,2.8µM*,7,-3,2%,0%,19%,3%
CCN(CC)CCC(c1ccc(N(C)C)cc1)c1c(OC)cc(OC)c2c(C)cc(=O)oc12 (stereo unspecified),·,-5,-12,·,-9%,·,·
CC(C)CN=Cc1c(O)c([N+](=O)[O-])cc2oc3c(c12)CCCC3,10µM*,2,-9,-22%,?,?,?
CCOC1=C2[C@@H](CN(S(=O)(=O)c3ccc(C)cc3)[C@H]2c2cccc3ccccc23)[C@H]2C(=O)N(C3CCCCC3)C(=O)[C@H]2C1,·,·,·,1%,·,6%,·
Cc1ccc(N2C(=O)c3ccccc3C2O)nc1 (stereo unspecified),7.1µM*,7,0,·,2%,·,18µM*
CC(=O)N1CCN(S(=O)(=O)c2cccc(C(=O)N(Cc3ccccc3)c3cccc(C)c3)c2)CC1,·,·,·,-14%,·,9%,·
Clc1ccccc1Cn1cccc1C1=NC(Cc2ccccc2)CO1 (stereo unspecified),·,·,·,0%,·,·,·
Cn1c(-c2ccc(Br)o2)nc2ccccc21,7.9µM*,29*,56,?,-11%,?,21µM*
COC(=O)c1cc2occc2n1CC(=O)Nc1ccc(N(C)C)cc1,·,·,·,-11%,·,·,·
COc1cccc(C(=O)N(Cc2nc(-c3ccc(Cl)cc3)no2)C(C)C)c1OC,·,·,·,1%,·,·,·
CCN(CC)C(=O)c1sc2c(c1C)c(=O)n(CCc1ccccc1)c(=O)n2Cc1ccc(F)cc1Cl,·,·,·,-1%,·,·,·
COc1ccc(CCNC[C@H](O)COc2cccc(C)c2)cc1OC,·,·,·,0%,·,·,·
Cc1nnsc1S(=O)c1ccc(Cl)cc1 (stereo unspecified),-4%,-2,-6,4%,2%,-2%,·
CCc1nc2oc3ccccc3c(=O)c2c(=O)n1CCOC,-2%,-1,-1,-1%,9%,0%,·
Cc1ccccc1-c1nc(-c2ccccn2)no1,2.5µM*,-1,5,?,5%,?,12µM*
Cc1c(C(=O)NC(=S)Nc2ccc(NC(=O)c3cccs3)cc2)oc2ccccc12,7.1µM*,-5,-15,-2%,-16%,0%,-13%
